Holding throughout (assay): DAPPL (digital affinity profiling via proximity ligation, sequencing); 10 mM Tris-HCl pH 7.5, 50 mM NaCl, 1 mM DTT, 4% glycerol, room temperature, 30 min; GST-TFs on glutathione beads, 16-mer random dsDNA library, 0.1% formaldehyde crosslink after washing; high values mean tight binding
What all share (settings): protein: recombinant; tags: N-terminal GST; dsDNA, one strand shown

Assay [1] deals with T1, FLI1 (Homo sapiens, UniProt Q01543 1-452).
T1 sequence: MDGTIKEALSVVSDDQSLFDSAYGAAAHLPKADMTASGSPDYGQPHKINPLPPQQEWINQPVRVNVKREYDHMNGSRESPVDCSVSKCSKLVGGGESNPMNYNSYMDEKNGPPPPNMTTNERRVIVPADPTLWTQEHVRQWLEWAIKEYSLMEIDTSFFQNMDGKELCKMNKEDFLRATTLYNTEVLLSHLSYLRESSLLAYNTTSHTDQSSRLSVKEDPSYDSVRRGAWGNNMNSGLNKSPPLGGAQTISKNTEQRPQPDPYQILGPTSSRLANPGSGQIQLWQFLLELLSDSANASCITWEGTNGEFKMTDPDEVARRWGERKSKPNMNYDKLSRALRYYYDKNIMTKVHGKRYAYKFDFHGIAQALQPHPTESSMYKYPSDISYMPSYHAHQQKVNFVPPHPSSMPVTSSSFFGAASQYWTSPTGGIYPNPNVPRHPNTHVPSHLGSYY
The method, boiled down:
(§1)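 In yeast, human transcription factors were expressed with a GST fusion, then pulled down on glutathione beads and given DNA barcodes. Pooled with a tag-only sample, they were exposed to 200 nmole of a 16-mer random double-stranded DNA library (Tris/NaCl/DTT/glycerol buffer, room temperature, 30 min), washed, crosslinked with 0.1% formaldehyde, proximity-ligated using BsaI/T4 ligase for 1 h at 37 °C, PCR-amplified and read on an Illumina NextSeq500. Each hexamer's frequency of reads for a factor, divided by the matching frequency for the tag-only sample, gives the binding signal.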

For assay [2], the target named is T2, ELK1 (Homo sapiens, UniProt P19419 1-428).
T2 sequence: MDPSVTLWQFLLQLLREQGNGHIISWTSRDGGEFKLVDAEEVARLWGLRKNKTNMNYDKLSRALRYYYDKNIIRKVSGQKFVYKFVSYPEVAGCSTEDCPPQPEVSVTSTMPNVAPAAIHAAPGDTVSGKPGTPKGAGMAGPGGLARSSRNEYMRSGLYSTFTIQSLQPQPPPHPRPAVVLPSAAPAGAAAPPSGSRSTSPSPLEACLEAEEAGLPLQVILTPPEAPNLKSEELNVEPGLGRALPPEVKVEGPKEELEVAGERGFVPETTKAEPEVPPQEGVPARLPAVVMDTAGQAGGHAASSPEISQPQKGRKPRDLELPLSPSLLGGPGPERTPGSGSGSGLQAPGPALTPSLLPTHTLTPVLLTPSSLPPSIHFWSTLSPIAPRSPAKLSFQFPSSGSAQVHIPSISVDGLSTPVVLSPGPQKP
The method, boiled down:
as §1

Assay [3] addresses T3, GABPA (Homo sapiens, UniProt Q06546 1-454).
T3 sequence: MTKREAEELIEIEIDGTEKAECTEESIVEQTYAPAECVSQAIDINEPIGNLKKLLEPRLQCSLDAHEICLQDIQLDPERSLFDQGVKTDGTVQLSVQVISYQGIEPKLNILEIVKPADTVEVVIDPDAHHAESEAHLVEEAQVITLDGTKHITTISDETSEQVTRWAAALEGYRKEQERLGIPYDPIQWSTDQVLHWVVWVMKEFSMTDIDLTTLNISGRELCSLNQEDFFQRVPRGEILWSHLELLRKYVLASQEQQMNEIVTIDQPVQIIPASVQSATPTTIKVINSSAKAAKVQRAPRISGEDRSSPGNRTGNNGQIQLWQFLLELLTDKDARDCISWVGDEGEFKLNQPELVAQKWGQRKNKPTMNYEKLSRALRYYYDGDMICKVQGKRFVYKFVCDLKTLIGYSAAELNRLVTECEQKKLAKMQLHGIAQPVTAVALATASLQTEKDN
The method, boiled down:
as §1

Assay [4] has as its target T4, ERG (Homo sapiens, UniProt P11308 1-479).
T4 sequence: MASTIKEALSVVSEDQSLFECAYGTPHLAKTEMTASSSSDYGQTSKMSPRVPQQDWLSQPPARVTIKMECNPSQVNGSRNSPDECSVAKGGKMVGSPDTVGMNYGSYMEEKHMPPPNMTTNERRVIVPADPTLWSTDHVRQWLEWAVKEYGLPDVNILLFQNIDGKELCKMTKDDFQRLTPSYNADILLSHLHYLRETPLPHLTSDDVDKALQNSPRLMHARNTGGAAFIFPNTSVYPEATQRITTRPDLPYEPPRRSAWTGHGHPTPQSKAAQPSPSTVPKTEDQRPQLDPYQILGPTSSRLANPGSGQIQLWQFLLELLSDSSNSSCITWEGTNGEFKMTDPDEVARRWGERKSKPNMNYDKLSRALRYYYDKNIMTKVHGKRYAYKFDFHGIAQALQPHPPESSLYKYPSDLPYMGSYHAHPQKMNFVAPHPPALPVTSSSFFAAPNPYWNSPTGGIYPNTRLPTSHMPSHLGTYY
The method, boiled down:
as §1

Assay [5] addresses ELF1 (Homo sapiens, UniProt P32519 1-619). The essentials:
as §1

Assay [6] concerns the target T5, EHF (Homo sapiens, UniProt Q9NZC4 1-300).
T5 sequence: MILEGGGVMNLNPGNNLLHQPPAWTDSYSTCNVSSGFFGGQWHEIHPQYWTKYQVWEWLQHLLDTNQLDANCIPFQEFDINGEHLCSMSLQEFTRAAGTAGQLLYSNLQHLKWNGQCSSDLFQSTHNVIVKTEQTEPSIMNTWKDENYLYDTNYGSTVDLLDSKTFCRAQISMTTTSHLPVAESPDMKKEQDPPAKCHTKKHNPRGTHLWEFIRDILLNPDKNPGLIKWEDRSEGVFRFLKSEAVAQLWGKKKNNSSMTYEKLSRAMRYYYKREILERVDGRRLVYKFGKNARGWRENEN
The essentials:
as §1

The target of assay [7] is SPI1 (Homo sapiens, UniProt P17947 1-270). The essentials:
as §1

In assay [8] the target is SPIB (Homo sapiens, UniProt Q01892 1-262). The essentials:
as §1

Assay [9] concerns the target T6, ELK3 (Homo sapiens, UniProt P41970 1-407).
T6 sequence: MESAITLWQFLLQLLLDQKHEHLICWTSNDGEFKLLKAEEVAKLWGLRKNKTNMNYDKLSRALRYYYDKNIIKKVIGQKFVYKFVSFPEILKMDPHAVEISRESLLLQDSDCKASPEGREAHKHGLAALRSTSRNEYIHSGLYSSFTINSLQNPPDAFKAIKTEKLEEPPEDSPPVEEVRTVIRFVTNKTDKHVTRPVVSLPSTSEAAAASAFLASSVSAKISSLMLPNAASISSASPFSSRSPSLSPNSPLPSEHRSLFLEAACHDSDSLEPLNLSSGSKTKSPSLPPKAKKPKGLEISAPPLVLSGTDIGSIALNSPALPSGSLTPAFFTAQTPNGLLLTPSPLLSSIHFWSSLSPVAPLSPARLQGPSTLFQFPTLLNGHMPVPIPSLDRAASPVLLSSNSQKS
The method, boiled down: as §1

Chain of ELF1 (P32519 whole entry): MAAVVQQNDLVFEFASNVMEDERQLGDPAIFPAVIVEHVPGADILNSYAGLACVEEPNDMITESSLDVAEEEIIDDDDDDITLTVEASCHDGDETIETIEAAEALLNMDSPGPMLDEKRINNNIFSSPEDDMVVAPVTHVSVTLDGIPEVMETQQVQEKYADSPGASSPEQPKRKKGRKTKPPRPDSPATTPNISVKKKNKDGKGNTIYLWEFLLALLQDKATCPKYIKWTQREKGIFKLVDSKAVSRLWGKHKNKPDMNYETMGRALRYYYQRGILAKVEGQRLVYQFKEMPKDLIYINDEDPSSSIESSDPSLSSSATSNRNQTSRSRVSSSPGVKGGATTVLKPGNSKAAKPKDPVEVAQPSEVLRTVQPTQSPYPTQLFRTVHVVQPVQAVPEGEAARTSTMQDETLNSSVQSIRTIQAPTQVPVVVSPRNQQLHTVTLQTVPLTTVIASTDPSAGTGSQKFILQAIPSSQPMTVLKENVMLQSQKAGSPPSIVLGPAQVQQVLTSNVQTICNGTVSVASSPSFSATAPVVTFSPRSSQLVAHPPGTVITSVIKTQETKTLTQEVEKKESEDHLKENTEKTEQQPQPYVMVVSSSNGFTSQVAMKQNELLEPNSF
Chain of SPIB (Q01892 whole entry): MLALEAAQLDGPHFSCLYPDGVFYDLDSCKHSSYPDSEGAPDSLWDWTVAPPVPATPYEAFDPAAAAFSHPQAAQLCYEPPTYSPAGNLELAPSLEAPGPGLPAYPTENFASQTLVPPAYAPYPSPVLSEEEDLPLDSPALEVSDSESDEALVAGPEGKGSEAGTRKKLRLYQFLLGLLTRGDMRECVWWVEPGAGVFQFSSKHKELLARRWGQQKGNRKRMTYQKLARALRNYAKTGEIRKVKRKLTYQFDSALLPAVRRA

Consider CCTCAT, for which the binding signal in [1] is 1.35 fold enrichment (6-mer frequency, TF over GST control); in assay [2], 1.3 fold enrichment (6-mer frequency, TF over GST control); in [3], 1.34 fold enrichment (6-mer frequency, TF over GST control); in [4], 1.34 fold enrichment (6-mer frequency, TF over GST control); in assay [5], 1.35 fold enrichment (6-mer frequency, TF over GST control); in [6], 1.39 fold enrichment (6-mer frequency, TF over GST control). The binding signal in assay [7] was 1.67 fold enrichment (6-mer frequency, TF over GST control); in [8] it was 1.33 fold enrichment (6-mer frequency, TF over GST control); in [9], 1.23 fold enrichment (6-mer frequency, TF over GST control).

For the origin of these results see article PMC7862700, “An all-to-all approach to the identification of sequence-specific readers for epigenetic DNA modifications on cytosine”.
